T cruzi growth-1 = T. cruzi proliferation inhibition. T. cruzi beta-gal in NIH3T3, GalScreen luminescence, 90 h. inhibition, % at 8.34 µM. 77,000 tested, 5.9% active. AID 624255;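 active = mean inhibition above about 93%, with at least 55% of replicates each passing it, limit read from the data, passing the limit was not always enough; inconclusive = only one of those two conditions holds; inactive = neither condition holds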
C diff HTS = blocks growth of Clostridium difficile; Clostridium difficile clinical isolate growth, OD600, 24 h; active compounds read low; growth activity, negative = inhibition, % at 16 µg/mL (by protocol); 86,000 tested, 0.25% active; AID 1259249;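 active = mean growth activity at or below -80% and every replicate also at or below -80%; inconclusive = mean at or below -80% but some replicate above -80%; inactive = mean growth activity above -80%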;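 note: 0% = DMSO wells and -100% = levofloxacin 16 µg/mL wells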
T cruzi growth-2 = blocks T. cruzi growth in NIH3T3 host cells; shares compounds with T cruzi growth-1; T. cruzi beta-gal in NIH3T3, GalScreen luminescence, 90 h; inhibition, % at 8.35 µM; 5,600 tested, 72% active;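 active = mean replicate inhibition above about 95% and at least 55% of replicates individually reaching it, limit read from the data; inconclusive = only one of the two criteria is met; inactive = neither criterion is met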
T cruzi growth-3 = blocks T. cruzi growth in NIH3T3 host cells. 5,600 tested, 21% active. shares compounds with T cruzi growth-1. T. cruzi beta-gal in NIH3T3, GalScreen luminescence, 90 h. inhibition, % at 2.09 µM;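 active = mean inhibition above about 95%, with at least 55% of replicates also reaching it, limit read from the data; inconclusive = meets just one of the two conditions; inactive = meets neither condition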;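 note: plate controls were neutral control median for no effect and positive control median for full effect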
3T3 cytotox = NIH/3T3 (mouse) viability loss; NIH/3T3 viability, CellTiter-Glo ATP luminescence, 90 h; 5,600 tested, 14% active; AID 651742; cytotoxicity (signal decrease), % at 8.35 µM; shares compounds with T cruzi growth-1;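 active = mean signal decrease across replicates above about 35% based on untreated-well scatter, with enough replicates individually passing, limit read from the data; inconclusive = no rule stated though some were filed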;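 note: 0% = median of neutral control wells and 100% = median of positive control wells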
NIH3T3 tox 2 = NIH/3T3 (mouse) viability loss; shares compounds with T cruzi growth-1; NIH/3T3 viability, CellTiter-Glo ATP luminescence, 90 h; inhibition, % at 24.9 µM; 5,600 tested, 56% active;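 active = mean loss of cell viability signal at or above a set limit, and enough replicates individually reaching it; inconclusive = meets only the mean limit or only the replicate share; inactive = meets neither condition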;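 note: 0% = median of neutral control wells and 100% = median of positive control wells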
* = called active by the depositor; u = inconclusive; x = no result shown; ! = a repeat was not active. This is one part of a sample in which hits are shown more often than they occur.

SMILES | T cruzi growth-1 | C diff HTS | T cruzi growth-2 | T cruzi growth-3 | 3T3 cytotox | NIH3T3 tox 2
C[C@H](CO)N1C[C@H](C)[C@@H](CN(C)S(=O)(=O)c2ccc(Cl)cc2)Oc2c(NC(=O)Nc3ccc(F)cc3)cccc2C1=O | x | -11 | x | x | x | x
CN(C)CC(=O)Nc1ccc2c(c1)[C@H]1C[C@@H](CC(=O)N3CCc4ccccc4C3)O[C@@H](CO)[C@H]1O2 | 19 | x | x | x | x | x
C[C@H]1CN([C@@H](C)CO)C(=O)c2cccc(NC(=O)c3ccc(-c4nccs4)cc3)c2O[C@H]1CN(C)Cc1ccc(C(F)(F)F)cc1 | 81 | x | x | x | x | x
C/C=C/c1cnc2c(c1)C(=O)N([C@H](C)CO)C[C@@H](C)[C@@H](CN(C)Cc1ccc(F)cc1)O2 | 119* | 6 | u | -21 | -5 | u
C[C@@H]1CCCCO[C@@H](CN(C)Cc2ccc(Cl)c(Cl)c2)[C@H](C)CN([C@H](C)CO)C(=O)c2cc(N(C)C)ccc2O1 | 99* | x | 106* | 79 | -1 | 103*
COc1ccc(S(=O)(=O)Nc2ccc3c(c2)C(=O)N([C@@H](C)CO)C[C@H](C)[C@@H](CN(C)C)OCCCC[C@H](C)O3)cc1 | 43 | 7 | x | x | x | x
COc1ccc(-c2ccc([C@H]3[C@@H](C#N)N(C(=O)C4CCCC4)[C@@H]3CO)cc2)cc1 | 106* | 10 | 78 | 24 | 12 | 14
C/C=C/c1ccc([C@H]2[C@@H](CNC(=O)CC)N(C(=O)COC)[C@H]2CO)cc1 | 5 | 2 | x | x | x | x
O=C(C1CC1)N1CC(=O)N2[C@H](C1)[C@H](c1ccc(C#CC3CCCC3)cc1)[C@@H]2CO | x | -24 | x | x | x | x
C[C@@H]1CN([C@H](C)CO)S(=O)(=O)c2ccc(C#Cc3ccccc3)cc2O[C@H]1CN(C)C(=O)Nc1ccccc1 | 122* | -48 | 109* | 85 | 37* | 50*
COc1ccc(NC(=O)N(C)C[C@@H]2OCCCC[C@H](C)Oc3ccc(NS(=O)(=O)c4cccs4)cc3C(=O)N([C@H](C)CO)C[C@H]2C)cc1 | 0 | -6 | x | x | x | x
C[C@@H]1CN([C@@H](C)CO)S(=O)(=O)c2ccc(/C=C/c3ccccc3)cc2O[C@H]1CN(C)C(=O)NC1CCCCC1 | x | 13 | x | x | x | x
C[C@H](CO)N1C[C@H](C)[C@H](CN(C)Cc2ccccc2C(=O)O)Oc2cc(-c3ccc(C(=O)N(C)C)cc3)ccc2S1(=O)=O | 14 | -9 | x | x | x | x
O=C(NCC[C@@H]1CC[C@@H](NC(=O)C2CCOCC2)[C@H](CO)O1)Nc1ccc(Cl)cc1 | -18 | -5 | x | x | x | x
COc1cccc(-c2ccc([C@@H]3[C@@H](CO)N4CCCCN(S(=O)(=O)c5cccs5)C[C@H]34)cc2)c1 | 67 | -1 | x | x | x | x
C[C@@H]1CN([C@H](C)CO)C(=O)c2cc(NS(=O)(=O)c3cccs3)ccc2O[C@@H](C)CCCCO[C@@H]1CN(C)Cc1ccc(C(F)(F)F)cc1 | 98* | 8 | 92 | 114* | -6 | 54*
N#Cc1cccc(-c2ccc([C@H]3[C@H](CO)N4CCCCN(C(=O)Nc5ccccc5)C[C@@H]34)cc2)c1 | 99* | 31 | 110* | 64 | 46* | 106*
C[C@H](O)C#Cc1ccc([C@H]2[C@@H](CO)N3CCCCN(C(=O)c4ccncc4)C[C@@H]23)cc1 | 12 | -1 | x | x | x | x
CO[C@@H]1CN(C)C(=O)c2cc(NC(=O)Nc3cc(Cl)cc(Cl)c3)ccc2OC[C@@H](C)NC[C@@H]1C | 24 | x | x | x | x | x
C[C@@H]1CN([C@H](C)CO)C(=O)c2cc(C3=CCCCC3)cnc2O[C@H]1CN(C)Cc1cccc(F)c1 | 89 | 6 | x | x | x | x
COc1cccc(NC(=O)N2[C@@H]3CNC[C@H]2C3c2ccc(-c3ccccc3)cc2)c1 (stereo not given in full) | x | 4 | x | x | x | x
CS(=O)(=O)Nc1ccc2c(c1)[C@H]1C[C@H](CC(=O)NCc3ccccc3F)O[C@@H](CO)[C@H]1O2 | 58 | 3 | x | x | x | x
COc1cccc(C(=O)Nc2ccc3c(c2)OC[C@H](C)N(CCc2ccccc2)C[C@H](C)[C@H](OC)CN(C)C3=O)c1 | 36 | x | x | x | x | x
COc1ccc(NC(=O)Nc2ccc3c(c2)C(=O)N([C@@H](C)CO)C[C@H](C)[C@H](CN(C)S(=O)(=O)c2ccc(OC)cc2)OCCCC[C@@H](C)O3)cc1 | 43 | 4 | x | x | x | x
O=C(c1cnccn1)N1CC(=O)N2[C@@H](CO)[C@@H](c3ccc(C#CCc4ccccc4)cc3)[C@@H]2C1 | x | -10 | x | x | x | x
SMILES | T cruzi growth-1 | C diff HTS | T cruzi growth-2 | T cruzi growth-3 | 3T3 cytotox | NIH3T3 tox 2
C[C@@H]1CN([C@@H](C)CO)S(=O)(=O)c2ccc(C#C[C@@H](C)O)cc2O[C@H]1CN(C)Cc1cccnc1 | 36 | -6 | x | x | x | x
C[C@H]1CN([C@@H](C)CO)C(=O)c2cc(NC(=O)C3CCCCC3)ccc2O[C@H]1CN(C)Cc1ccc(-c2ccccc2)cc1 | 47 | x | x | x | x | x
COc1ccc2c3c(n(C)c2c1)[C@H](CO)N(C(=O)CN1CCOCC1)CC31CN(C(=O)Nc2cccc(F)c2)C1 | x | 7 | x | x | x | x
COc1ccccc1-c1cn(CC[C@H]2CC[C@H](NC(=O)NC(C)C)[C@H](CO)O2)nn1 | 24 | 0 | x | x | x | x
COc1ccccc1S(=O)(=O)N1CC[C@H]2[C@H](CO)Nc3ccc(-c4ccc(F)cc4)cc3[C@H]21 | 17 | 3 | x | x | x | x
O=C(C[C@@H]1CC[C@@H]2[C@H](COC[C@@H](O)CN2Cc2ccccc2F)O1)N[C@@H]1CCN(Cc2ccccc2)C1 | 99* | x | 80 | 46 | -18 | -47
C[C@H](CO)N1C[C@H](C)[C@H](CN(C)C(=O)c2ccccc2)Oc2ncc(C#Cc3ccccc3)cc2C1=O | x | 0 | x | x | x | x
CCC(=O)N(C)C[C@@H]1Oc2cc(-c3ccc(F)cc3)ccc2S(=O)(=O)N([C@H](C)CO)C[C@@H]1C | 60 | -3 | x | x | x | x
O=S(=O)(c1ccc(F)cc1)N1CCCCN2[C@H](CO)[C@H](c3ccc(C#CC4CC4)cc3)[C@H]2C1 | 101* | 56 | 104* | 83 | 43* | 105*
C[C@@H]1CN([C@H](C)CO)C(=O)c2cc(NC(=O)Cc3ccccc3)ccc2O[C@@H]1CN(C)S(=O)(=O)c1cccs1 | 47 | x | x | x | x | x
COc1ccc2c3c([nH]c2c1)[C@@H](CO)N(Cc1ccccc1OC)CC31CN(C(C)=O)C1 | x | 4 | x | x | x | x
COc1ccc(S(=O)(=O)N(C)C[C@@H]2Oc3ncc(C#Cc4ccccc4)cc3C(=O)N([C@H](C)CO)C[C@@H]2C)cc1 | 109* | 3 | 101* | 33 | -4 | 63*
COc1ccc(C#Cc2cnc3c(c2)C(=O)N([C@H](C)CO)C[C@H](C)[C@H](CN(C)Cc2ccccc2)O3)cc1OC | 83 | 19 | x | x | x | x
COc1cccc(S(=O)(=O)N[C@@H]2CC[C@@H](CCn3cc(-c4ccccn4)nn3)O[C@@H]2CO)c1 | 108* | 8 | 49 | -10 | 13 | 23

Compound activity (PubChem)
